Source: PubChem BioAssay

Experiment: probe aShh binding to arrayed compounds – biochemical, biotinylated probe, 635/667 nm fluorescence, primary screen (AID 1114);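 note: probe is biotin-labelled aShh protein from a stem cell growth factor screen; measures binding of labelled protein to compounds printed on the slide; score merges feature fluorescence at 667 nm with signal-to-noise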
Details: small-molecule microarray, higher = more signal

Compound | composite z-score
COc1cc2c(cc1O)C=[N+](Cc1cccc(OC(F)(F)F)c1)CC2 | -0.206
CCOC(=O)C=Cc1cc([N+](=O)[O-])ccc1O | 0.173
N#Cc1ccc(NN2C(C(O)c3c(F)cccc3Cl)C=CC3C(=O)N(c4ccccc4)C(=O)C32)cc1 (stereo unspecified) | -0.195
O=C1O[C@H](c2ccccc2)[C@H](c2ccccc2)N2[C@H]1[C@@H](C(=O)NC[C@H](O)c1ccccc1)[C@]1(C(=O)Nc3ccccc31)[C@H]2c1ccc(OCCO)cc1 | -0.167
O=C1c2ccccc2[C@](Cc2ccccc2I)(C(=O)NC2CC2)[C@H](c2ccc(CO)cc2)N1C1CCCCC1 | -0.421
CC(C)C[C@@H]1NC(=O)[C@@H]2C[C@H](C(=O)NCCCCCN)[C@H](c3cccc(OCCO)c3)N2C1=O | -0.153
CCCCCN1CC=CC23O[C@@H]4/C=C\CCCOC(=O)C4[C@H]2C(=O)N(C(CO)C(C)C)[C@@H]3C1=O (stereo partly specified) | -0.416
O=C(NCc1ccc(F)cc1)[C@H]1C[C@H]2C(=O)N[C@@H](Cc3ccccc3)C(=O)N2[C@H]1c1ccc(O)cc1 | -0.244
COCC(=C=CC[C@@H](O)c1ccccc1OCCO)C[C@@H](O)c1cc(Cl)cc(Cl)c1O | -0.14
COCCOC(=O)N1C(=O)[C@@]2(c3cc(C#CC4=CCCCC4)ccc31)[C@H](C(N)=O)[C@H]1C(=O)O[C@H](c3ccccc3)[C@H](c3ccccc3)N1[C@@H]2c1ccc(OCCO)cc1 | 0.049
O=C1OCCC/C=C\[C@H]2OC34C=CCN(Cn5nnc6ccccc65)C(=O)[C@H]3N(CCO)C(=O)[C@@H]4C12 (stereo partly specified) | 0.022
C=CCOC(=O)[C@H]1[C@@H]2C(=O)O[C@@H](c3ccccc3)[C@@H](c3ccccc3)N2[C@@H](c2ccc(OCCOC(=O)[C@@H]3C[C@@H]4C(=O)N5CCC[C@H]5C(=O)N4[C@@H]3c3cccc(OCCO)c3)cc2)[C@]12C(=O)Nc1ccccc12 | 0.0381
CCCCCCC#C[Si](O[C@H](c1ccccc1)c1cn([C@H](CO)Cc2ccccc2)nn1)(C(C)C)C(C)C | 0.298
COc1ccc([Si](C)(C)[C@H]2[C@H](CC(=O)N3CCC[C@H]3CO)O[C@@]3(C(=O)N(Cc4cccc(N5C(=O)c6cccc7cccc5c67)c4)c4ccccc43)[C@@H]2C)cc1 | -0.196
CC(C)C[C@@H]1NC(=O)[C@H]2C[C@@H](C(=O)NCCCCCCN(C)C)[C@@H](c3ccc(O)cc3)N2C1=O | 0.207
CN1C(=O)C2C=CC(C(O)C3CC=CCC3)N(NC(=O)OC(C)(C)C)C2C1=O (stereo unspecified) | -0.195
O=C1OCCC/C=C\[C@H]2OC34C=CCN(CCN5CCOCC5)C(=O)[C@H]3N(CCCO)C(=O)[C@@H]4C12 (stereo partly specified) | -0.26
Cc1ccc(S[C@]2(C(=O)NCC(F)(F)F)CC(=O)N(C(C)C)[C@@H]2c2ccc(CO)cc2I)cc1 | -0.0192

Compound | composite z-score
CCCCCN1CC=CC23O[C@@H]4/C=C\CCCOC(=O)C4[C@H]2C(=O)N(CCCO)[C@@H]3C1=O (stereo partly specified) | -0.214
CN(C)C(=O)[C@]1(Cc2ccccc2N=[N+]=[N-])N=C(c2ccc(OCCCO)cc2)O[C@@H]1c1ccccc1 | -0.116
COCCOC(=O)N1C(=O)[C@@]2(c3cc(C#CC4=CCCCC4)ccc31)[C@H](C(=O)Nc1nc3ccccc3s1)[C@H]1C(=O)O[C@H](c3ccccc3)[C@H](c3ccccc3)N1[C@@H]2c1ccccc1OCCO | 0.126
CN1C(=O)C2C=CC(C(O)c3cccs3)N(Nc3ccccc3)C2C1=O (stereo unspecified) | 0.265
CCc1oc(CC[C@@H](CO)NC(=O)NCCn2cc(C3(O)CCCCC3)nn2)c(C(=O)OC)c1C(=O)OC | 0.381
C=C[C@H](COC(C)=O)N(C(=O)OC(C)(C)C)S(=O)(=O)c1ccc(Br)cc1 | 0.113
C[N+](C)(C)CCCCNC(=O)[C@H]1C[C@H]2C(=O)N[C@@H](Cc3ccccc3)C(=O)N2[C@H]1c1ccc(O)cc1 | 0.442
CCOC(=O)[C@H]1C/C=C/C[C@H](C(=O)OCC)C(=O)O[C@H]2[C@@H](OC)O[C@H](CO)[C@@H](OC(=O)Nc3cccc(F)c3)[C@@H]2OC1=O | 0.0818
NCCCCCNC(=O)[C@@H]1C[C@@H]2C(=O)N[C@@H](Cc3ccccc3)C(=O)N2[C@@H]1c1cccc(OCCO)c1 | -0.0652
C=CCOC(=O)[C@H]1[C@@H]2C(=O)O[C@@H](c3ccccc3)[C@@H](c3ccccc3)N2[C@@H](c2ccc(OCCOC(=O)[C@@H]3C[C@@H]4C(=O)N[C@@H](CCCCN(C)C)C(=O)N4[C@@H]3c3ccc(O)cc3)cc2)[C@]12C(=O)Nc1ccc(I)cc12 | 0.462
CC(C)C[C@H]1NC(=O)[C@@]23C(=O)N[C@@H](Cc4ccccc4)C2[C@H](C)[C@@]2(C)O[C@H]2C3/C=C/C/C=C\CNC(=O)[C@H](Cc2ccccc2)NC1=O (stereo partly specified) | -0.0553
CCOC(=O)[C@H]1CC=C2CC1C(=O)N1CCC[C@@H]1[C@@H]2O[Si](C)(C)C(C)(C)C (stereo partly specified) | -0.297
COc1ccc([Si](C)(C)[C@H]2[C@H](CC(=O)N3Cc4ccccc4C[C@H]3CO)O[C@@]3(C(=O)N(Cc4ccc(N5CCC5=O)cc4)c4ccccc43)[C@@H]2C)cc1 | -0.144
O=C1C2C=CC(C(O)C(c3ccccc3)c3ccccc3)N(n3cnnc3)C2C(=O)N1Cc1ccccc1 (stereo unspecified) | 0.184
O=C(O)[C@@]1(CCS(=O)(=O)c2ccccc2)COC(c2ccc(OCCCO)cc2)=N1 | 0.0062
C[C@]1(C(=O)NC2CC2)c2ccccc2C(=O)N(Cc2cc(C(F)(F)F)cc(C(F)(F)F)c2)[C@H]1c1ccc(CO)cc1 | -0.276
CCCC[C@@H]1C[C@H]1[C@@H](NC(=O)c1ccco1)c1ccc(C(=O)OC)cc1 | -0.217
O=C1O[C@H](c2ccccc2)[C@H](c2ccccc2)N2[C@H]1[C@@H](C(=O)Nc1nc3ccccc3s1)[C@]1(C(=O)Nc3ccc(C#CCCO)cc31)[C@H]2c1ccc(OCCO)cc1 | 0.184
